For 24 compounds, growth results are on record in PubChem BioAssay (NCI).

Among the test systems are NCI-H23 lung; NCI-H322M lung; HOP-62 NSCLC; NCI-H460 lung; HOP-92 NSCLC; NCI-H522 lung; A549/ATCC NSCLC; COLO 205 colon; 786-0 renal; NCI-H226 lung.
Experiment in all cases: NCI-60 one-dose screen, 48 h (100 = growth as untreated, 0 = no growth, -100 = all killed)
What all share (details): 10 µM

This is part of a sample that, as a whole, favours compounds with a hit. Of some 83,000 tested, about 20% had one in any assay.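 In brief: 96-well plates, 48 h treatment, single concentration, percent growth endpoint.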 Values without a mark were called inactive. Calls of active or inactive are those of the source. How the source made its calls: active means growth percent below 10; inactive means the rest.

For `O=[N+]([O-])c1ccc(N=Nc2ccc(O)c3ccccc23)cc1`, the growth in the test on NCI-H23 lung is 6.51% (active); with NCI-H322M lung it was 79.3%; with HOP-62 NSCLC, 75.2%; in the test with NCI-H460 lung it was 30.9%; in the test with HOP-92 NSCLC, 10.8%; with NCI-H522 lung, -14.2% (active). Moreover, the growth with A549/ATCC NSCLC was 71.1%; in the test with COLO 205 colon it was 88.5%.

Regarding `O=C(O)CNC(=O)c1ccccc1`, the growth with NCI-H23 lung was 107%; in the test with NCI-H322M lung, 104%.

On to `NC(=S)N/N=C/c1ccc(N)cc1`, for which the growth is 89.5% in the test with NCI-H23 lung; 99.4% in the test on NCI-H322M lung; 97% in the test on HOP-62 NSCLC; 106% with NCI-H460 lung; 89.1% in the test on HOP-92 NSCLC; 92.3% with NCI-H522 lung. Also, the figures for the growth in the test on A549/ATCC NSCLC, in the test on 786-0 renal and with COLO 205 colon were 76%, 99.9% and 110%, respectively.

Regarding `CCCCCCCCO`, the growth in the test on NCI-H23 lung was 97.5%; in the test on NCI-H322M lung it was 108%; with HOP-62 NSCLC it was 99.6%; with NCI-H460 lung, 103%; with HOP-92 NSCLC it was 107%; in the test with NCI-H522 lung it was 107%. Further, the growth in the test on A549/ATCC NSCLC was 100%; with 786-0 renal it was 102%; in the test on COLO 205 colon, 114%.

For the compound `COc1cc(C2c3cc4c(cc3C3OC(=O)C2C3CO)OCO4)cc(OC)c1OC` (stereo not drawn), the growth is 14.7% in the test with NCI-H23 lung; 36.9% in the test with NCI-H322M lung; 28.5% in the test with HOP-62 NSCLC; 0.82% (active) in the test with NCI-H460 lung; 45.7% with HOP-92 NSCLC; -30.5% (active) with NCI-H522 lung. Also, the growth in the test with A549/ATCC NSCLC was 14.9%; in the test with 786-0 renal it was 14.4%; in the test with COLO 205 colon, -92.4% (active).

`O=c1[nH][nH]c(=O)c2cc([N+](=O)[O-])ccc12`: the growth in the test on NCI-H23 lung is 101%; in the test on NCI-H322M lung, 123%; with HOP-62 NSCLC, 102%; with NCI-H460 lung, 111%; with HOP-92 NSCLC it was 107%; with NCI-H522 lung, 90.6%. Further, the growth in the test with A549/ATCC NSCLC is 108%; with 786-0 renal, 106%; in the test on COLO 205 colon it was 99.6%.

Consider `CC(=Nc1ccccc1)C1=C(O)C(Cc2cccc(F)c2)NC1=O` (stereo not drawn), for which the growth in the test on NCI-H23 lung is 17.1%; in the test on NCI-H322M lung, 31.8%; in the test on HOP-62 NSCLC, 28.9%; with NCI-H460 lung, 6.19% (active); in the test on HOP-92 NSCLC, 41.2%; with NCI-H522 lung, -34.5% (active). Further, the growth in the test with A549/ATCC NSCLC is 14.3%; with 786-0 renal, 15.3%; with COLO 205 colon it was -55.5% (active).

Take `COC(=O)c1ccc(C(C)C)cc1`: the growth was 100% with NCI-H23 lung; 95.8% with NCI-H322M lung; 87.8% in the test on HOP-62 NSCLC; 114% with NCI-H460 lung; 82.7% with HOP-92 NSCLC; 79.3% in the test on NCI-H522 lung. Moreover, the growth in the test on A549/ATCC NSCLC was 90.5%; in the test with 786-0 renal it was 100%; with COLO 205 colon it was 98%.

In the case of `Cn1cnc2nc(Cl)nc(Cl)c21`, the growth with NCI-H23 lung is 40.6%; with NCI-H322M lung, 34.1%; in the test with HOP-62 NSCLC it was 8.69% (active); with NCI-H460 lung, -9.25% (active); in the test with HOP-92 NSCLC it was 31.3%; in the test on A549/ATCC NSCLC it was 17.2%. Besides, the growth with 786-0 renal was 4.6% (active); in the test with COLO 205 colon, -29.3% (active).

Regarding `C/C(=N/NC(N)=O)c1ccco1`, the growth in the test with NCI-H23 lung is 97.1%; in the test with NCI-H322M lung it was 107%; in the test with HOP-62 NSCLC, 85.7%; with NCI-H460 lung, 107%; in the test with HOP-92 NSCLC, 89.8%; in the test on NCI-H522 lung it was 90.5%. The growth is 83.7% in the test on A549/ATCC NSCLC, 99.9% in the test on 786-0 renal and 105% in the test on COLO 205 colon.

`CC(=O)OCCO`: the growth with NCI-H23 lung is 108%; in the test with NCI-H322M lung, 102%; with HOP-62 NSCLC it was 109%; in the test on NCI-H460 lung, 111%; with NCI-H522 lung it was 111%; in the test with A549/ATCC NSCLC, 99.2%. The growth in the test on 786-0 renal was 101%; with COLO 205 colon, 107%.

For `CCCC(C)OCC(=O)O` (stereo not drawn), the growth in the test on NCI-H23 lung is 109%; with NCI-H322M lung, 96.8%; with HOP-62 NSCLC it was 111%; in the test on NCI-H460 lung, 103%; in the test on HOP-92 NSCLC, 76.6%; in the test with NCI-H522 lung it was 101%. In addition, the growth in the test with A549/ATCC NSCLC is 93.9%; in the test on 786-0 renal, 107%; with COLO 205 colon it was 108%.

For `CCCCOC(=O)c1ccc(C(C)C)cc1`, the growth with NCI-H23 lung is 98.2%; in the test on NCI-H322M lung, 96.3%; in the test with HOP-62 NSCLC, 85.4%; in the test on NCI-H460 lung, 109%; in the test on HOP-92 NSCLC it was 88.2%; with NCI-H522 lung it was 83.1%. Also, the growth in the test with A549/ATCC NSCLC was 77%; in the test with 786-0 renal, 95.4%; in the test with COLO 205 colon it was 110%.

For `OCC(O)C(O)C(O)C(O)/C=N/O` (stereo not drawn), the growth in the test on NCI-H23 lung was 101%; in the test on NCI-H322M lung, 103%; in the test with HOP-62 NSCLC, 83.5%; in the test with NCI-H460 lung it was 99.8%; in the test with HOP-92 NSCLC it was 74.8%; in the test on NCI-H522 lung, 94.9%. Also, the values for the growth in the test with A549/ATCC NSCLC, in the test with 786-0 renal and in the test on COLO 205 colon were 60.9%, 96.8% and 112%, respectively.

As for `CC(=O)/C(Cc1ccccc1)=N/O`, the growth in the test with NCI-H23 lung was 97.3%; with NCI-H322M lung it was 105%; in the test on HOP-62 NSCLC, 98.4%; in the test with NCI-H460 lung it was 105%; in the test on HOP-92 NSCLC it was 68%; in the test on NCI-H522 lung, 74.3%. In addition, the growth is 95.4% with A549/ATCC NSCLC, 102% with 786-0 renal and 97.9% in the test with COLO 205 colon.

In the case of `O=c1[nH]nc(SC2CCCCC2)c(=O)[nH]1`, the growth was 91.3% in the test with NCI-H23 lung; 96.8% in the test with NCI-H322M lung; 93.7% in the test on HOP-62 NSCLC; 104% in the test on NCI-H460 lung; 82% in the test on HOP-92 NSCLC; 80.5% in the test with NCI-H522 lung. The growth in the test with A549/ATCC NSCLC was 91.4%.

In the case of `O=C(O)CCCC(=O)O`, the growth in the test with NCI-H23 lung was 95.3%; in the test on NCI-H322M lung it was 98.9%; in the test with HOP-62 NSCLC, 97.7%; in the test with NCI-H460 lung, 101%; in the test on NCI-H522 lung, 99.7%; in the test with A549/ATCC NSCLC, 97.9%. Moreover, the growth was 106% in the test on 786-0 renal and 97.1% in the test on COLO 205 colon.

`CCOc1ccccc1/C=N/Nc1nc2ccccc2o1`: the growth in the test with NCI-H226 lung was 103%; in the test on NCI-H322M lung, 113%; in the test with HOP-62 NSCLC, 97.2%; in the test on NCI-H460 lung it was 102%; in the test on HOP-92 NSCLC it was 87.9%; in the test on NCI-H522 lung, 110%. The growth in the test with A549/ATCC NSCLC was 98.6%; in the test with 786-0 renal, 116%; in the test on COLO 205 colon, 121%.

Take `CNc1nc(NC)c2cn[nH]c2n1`: the growth in the test on NCI-H23 lung is 104%; in the test with NCI-H322M lung it was 116%; in the test on HOP-62 NSCLC, 104%; in the test with NCI-H460 lung it was 109%; with HOP-92 NSCLC it was 84.9%; in the test with 786-0 renal it was 101%. The growth in the test with COLO 205 colon is 95.6%.

Turning to `O=P(O)(O)OCC(O)CO` (stereo not drawn), the growth in the test with NCI-H23 lung was 107%; with NCI-H322M lung, 107%; in the test on HOP-62 NSCLC it was 104%; in the test on NCI-H460 lung, 109%; with HOP-92 NSCLC, 96.1%; in the test on NCI-H522 lung it was 109%. The results for the growth with A549/ATCC NSCLC, with 786-0 renal and in the test on COLO 205 colon were 97.3%, 101% and 110%, respectively.

Consider `O=[N+]([O-])c1ccccc1N=Nc1ccc(O)cc1O`, for which the growth in the test with NCI-H23 lung was 103%; in the test on NCI-H322M lung it was 107%; in the test on HOP-62 NSCLC it was 106%; in the test on NCI-H460 lung, 115%; in the test on A549/ATCC NSCLC it was 106%; in the test with 786-0 renal it was 108%. In the test on COLO 205 colon, the growth was 102%.

On to `O=S(=O)(Cc1ccccc1)c1ccccc1`, for which the growth in the test with NCI-H23 lung was 105%; in the test with NCI-H322M lung it was 118%; with HOP-62 NSCLC, 104%; in the test with NCI-H460 lung it was 112%; in the test on HOP-92 NSCLC, 105%; in the test with NCI-H522 lung it was 104%. The figures for the growth in the test with A549/ATCC NSCLC, in the test with 786-0 renal and with COLO 205 colon were 98.6%, 101% and 112%, respectively.

As to `COc1cc2nn(-c3ccccc3N)nc2cc1OC`, the growth in the test with NCI-H23 lung is 94.3%; with NCI-H322M lung, 97.1%; in the test with HOP-62 NSCLC it was 103%; with NCI-H460 lung, 102%; with HOP-92 NSCLC, 85.8%; in the test with NCI-H522 lung it was 100%. Moreover, the values for the growth in the test with A549/ATCC NSCLC, in the test on 786-0 renal and with COLO 205 colon were 95.1%, 95.7% and 119%, respectively.

In the case of `O=C(O)COCC(=O)O`, the growth in the test with NCI-H23 lung was 105%; with NCI-H322M lung, 97.6%; in the test on HOP-62 NSCLC it was 103%; in the test with NCI-H460 lung, 107%; with NCI-H522 lung, 94.3%; with A549/ATCC NSCLC, 91.6%. In addition, the results for the growth in the test with 786-0 renal and in the test with COLO 205 colon were 110% and 108%, respectively.
